Test results: PubChem BioAssay (EPA / NIEHS)
Records with an inconclusive call do not appear. Active and inactive are the calls of the source. The calls were made as follows: active = hit-call score of the fitted dose curve at least 0.9, where 1 is the maximum; inconclusive = response in the unintended direction; inactive = score below 0.9.

What follows are molecules tested against Type-1 angiotensin II receptor (Homo sapiens) (UniProt P30556) (assay: NVS_GPCR_hAT1: NovaScreen (NVS) G Protein-Coupled Receptor Assay for human Angiotensin II receptor type 1 (AT1) (AID 2283263)).
Sequence of Type-1 angiotensin II receptor (Homo sapiens) (P30556 whole entry, looked up): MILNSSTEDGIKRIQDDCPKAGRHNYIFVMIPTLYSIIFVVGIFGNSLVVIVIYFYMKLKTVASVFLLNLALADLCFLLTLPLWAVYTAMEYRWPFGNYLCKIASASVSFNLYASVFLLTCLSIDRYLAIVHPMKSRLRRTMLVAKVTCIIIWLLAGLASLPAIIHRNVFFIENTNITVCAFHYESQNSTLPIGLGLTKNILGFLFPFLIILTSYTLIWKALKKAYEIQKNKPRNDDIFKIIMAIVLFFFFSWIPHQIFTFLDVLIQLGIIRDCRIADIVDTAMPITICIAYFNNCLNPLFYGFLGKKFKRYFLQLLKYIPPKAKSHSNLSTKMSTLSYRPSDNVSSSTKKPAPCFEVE
Protocol: NVS_GPCR_hAT1 is a biochemical, single-readout assay that uses extracted gene-proteins from KAN-TS in a tissue-based cell-free assay. Measurements were taken 3 hours after chemical dosing in a 48-well plate.NVS_GPCR_hAT1 is one of one assay component(s) measured or calculated from the NVS_GPCR_hAT1 assay. It is designed to make measurements of radioligand binding, a form of binding reporter, as detected with scintillation counting signals by Filter-based radiodetection technology.Data from the assay component NVS_GPCR_hAT1 was analyzed into 1 assay endpoint. This assay endpoint, NVS_GPCR_hAT1, was analyzed in the positive analysis fitting direction relative to DMSO as the negative control and baseline of activity. Using a type of binding reporter, loss-of-signal activity can be used to understand changes in the binding as they relate to the gene AGTR1. Furthermore, this assay endpoint can be referred to as a primary readout, because the performed assay has only produced 1 assay endpoint. To generalize the intended target to other relatable targets, this assay endpoint is annotated to the gpcr intended target family, where the subfamily is rhodopsin-like receptor.
Binding assays used specific radioligands (tritiated, iodinated) with non-radioactive competitive displacement ligands in agonist or antagonist protocols (as indicated) and various reference compounds and inhibitors to titrate specific binding to receptors and transporters. Most enzyme assays (CYPs, kinases, phosphatases, proteases, HDACs) used recombinant protein and specific substrates (fluorescence mostly, some colorimetric and radioactive) and inhibitors, followed by a biochemical separation of substrate and product. All assays for the biochemical HTS were initially run in duplicate at a single concentration (10 uM for CYP450 assays and 25 uM for all others). Assay-chemical combinations meeting a pre-defined threshold (e.g., 30% inhibition and other criteria defined below) were then run in singleton concentration-response format with maximum concentration of 20 uM for CYPs and 50 uM for all others. […]
In the case of `C#CCOS(=O)OC1CCCCC1Oc1ccc(C(C)(C)C)cc1` (stereo unspecified), the outcome is reported as “inactive”.
With `C=CCC1=C(C)C(OC(=O)C2C(C=C(C)C)C2(C)C)CC1=O` (stereo unspecified) the outcome was “inactive”.
In the case of `CCNc1nc(Cl)nc(NC(C)C)n1`, the outcome is reported as “inactive”.

What follows are molecules tested against human Histamine 1 Receptor (H1), HRH1 (gene 3269) (UniProt P35367) (assay: NVS_GPCR_hH1: NovaScreen (NVS) G Protein-Coupled Receptor Assay for human Histamine 1 Receptor (H1) (AID 2283268)).
Sequence of human Histamine 1 Receptor (H1), HRH1 (gene 3269) (P35367 whole entry, looked up): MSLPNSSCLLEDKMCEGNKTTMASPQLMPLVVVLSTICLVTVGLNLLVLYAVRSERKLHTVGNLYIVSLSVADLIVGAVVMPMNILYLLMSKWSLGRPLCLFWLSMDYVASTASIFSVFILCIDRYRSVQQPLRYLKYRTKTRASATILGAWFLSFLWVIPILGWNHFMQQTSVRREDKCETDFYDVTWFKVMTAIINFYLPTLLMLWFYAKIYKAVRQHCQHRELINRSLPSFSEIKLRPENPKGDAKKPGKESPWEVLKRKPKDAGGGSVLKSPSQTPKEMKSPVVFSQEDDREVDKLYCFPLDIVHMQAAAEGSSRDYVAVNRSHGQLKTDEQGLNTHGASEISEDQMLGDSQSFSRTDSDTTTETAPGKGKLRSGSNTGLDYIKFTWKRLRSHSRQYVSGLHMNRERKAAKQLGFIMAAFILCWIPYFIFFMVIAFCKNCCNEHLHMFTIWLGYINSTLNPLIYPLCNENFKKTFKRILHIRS
Outline: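 Filter-based scintillation detection of radioligand binding to human H1, 1 h incubation; chemicals screened in duplicate at 25 uM, then concentration-response; signal loss relative to DMSO taken as activity.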
For `CC(C)Oc1cc(-n2nc(C(C)(C)C)oc2=O)c(Cl)cc1Cl`, the outcome was “inactive”.
With `CCNc1nc(Cl)nc(NC(C)C)n1` the outcome was “inactive”.
In the case of `CNC(=S)S`, the outcome is reported as “inactive”.
For `COP(=S)(OC)Oc1nc(Cl)c(Cl)cc1Cl`, the outcome was “inactive”.

What follows are molecules tested against human Leukotriene B4 Receptor 1 (LTB4-BLT1), LTB4R (gene 1241) (UniProt Q15722) (assay: NVS_GPCR_hLTB4_BLT1: NovaScreen (NVS) G Protein-Coupled Receptor Assay for human Leukotriene B4 Receptor 1 (LTB4-BLT1) (AID 2283271)).
Sequence of human Leukotriene B4 Receptor 1 (LTB4-BLT1), LTB4R (gene 1241) (Q15722 whole entry, looked up): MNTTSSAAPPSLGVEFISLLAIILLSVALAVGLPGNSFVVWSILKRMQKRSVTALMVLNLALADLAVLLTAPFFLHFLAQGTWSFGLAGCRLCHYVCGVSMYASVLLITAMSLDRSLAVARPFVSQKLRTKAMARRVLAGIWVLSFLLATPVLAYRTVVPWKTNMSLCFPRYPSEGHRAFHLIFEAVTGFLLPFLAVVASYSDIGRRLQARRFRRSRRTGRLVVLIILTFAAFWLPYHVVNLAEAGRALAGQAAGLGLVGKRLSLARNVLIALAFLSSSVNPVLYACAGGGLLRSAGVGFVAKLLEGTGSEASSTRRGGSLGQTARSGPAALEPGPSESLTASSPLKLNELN
Protocol: NVS_GPCR_hLTB4_BLT1 is a biochemical, single-readout assay that uses extracted gene-proteins from Human neutrophils in a cell-free assay. Measurements were taken 1 hour after chemical dosing in a 48-well plate.NVS_GPCR_hLTB4_BLT1 is one of one assay component(s) measured or calculated from the NVS_GPCR_hLTB4_BLT1 assay. It is designed to make measurements of radioligand binding, a form of binding reporter, as detected with scintillation counting signals by Filter-based radiodetection technology.Data from the assay component NVS_GPCR_hLTB4_BLT1 was analyzed into 1 assay endpoint. This assay endpoint, NVS_GPCR_hLTB4_BLT1, was analyzed in the positive analysis fitting direction relative to DMSO as the negative control and baseline of activity. Using a type of binding reporter, loss-of-signal activity can be used to understand changes in the binding as they relate to the gene LTB4R. Furthermore, this assay endpoint can be referred to as a primary readout, because the performed assay has only produced 1 assay endpoint. To generalize the intended target to other relatable targets, this assay endpoint is annotated to the gpcr intended target family, where the subfamily is rhodopsin-like receptor.
Binding assays used specific radioligands (tritiated, iodinated) with non-radioactive competitive displacement ligands in agonist or antagonist protocols (as indicated) and various reference compounds and inhibitors to titrate specific binding to receptors and transporters. Most enzyme assays (CYPs, kinases, phosphatases, proteases, HDACs) used recombinant protein and specific substrates (fluorescence mostly, some colorimetric and radioactive) and inhibitors, followed by a biochemical separation of substrate and product. All assays for the biochemical HTS were initially run in duplicate at a single concentration (10 uM for CYP450 assays and 25 uM for all others). Assay-chemical combinations meeting a pre-defined threshold (e.g., 30% inhibition and other criteria defined below) were then run in singleton concentration-response format with maximum concentration of 20 uM for CYPs and 50 uM for all others. Each assay was run with positive and negative controls, and concurrent controls on every plate. The follow-up (secondary) screen tested active chemical-pairs in concentration series, as well as a few additional assays not tested in the primary screen, some selected negative inactives, and several cases re-run in the concentration series for confirmatory purposes.
`CC1COC(Cn2cncn2)(c2ccc(Oc3ccc(Cl)cc3)cc2Cl)O1` (stereo unspecified) was tested, and the outcome was “inactive”.
`COc1ccc(C(c2ccc(OC)cc2)C(Cl)(Cl)Cl)cc1` was tested, and the outcome was “inactive”.
With `OC(c1ccc(Cl)cc1)(c1cncnc1)c1ccccc1Cl` (stereo unspecified) the outcome was “inactive”.
`CO/C=C(/C(=O)OC)c1ccccc1Oc1cc(Oc2ccccc2C#N)ncn1` was tested, and the AC50 was 14.6 µM (active).
